For assay [1], the system named is Sodium/Iodide Symporter (NIS), SLC5A5 (gene 6528). As to the kind of experiment: CPHEA_Stoker_NIS_Inhibition_RAIU: CPHEA's Radioactive Iodide Uptake (RAIU) Assay for Sodium/Iodide Symporter (NIS) Inhibition, Stoker and Laws Labs (AID 2283841). The gist of the method:
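HEK293T cells stably expressing human NIS (hNIS-HEK293T-EPA) were exposed to test chemicals at 0.001–100uM (0.5% final DMSO) with 125I at a final 329pM in HBSS/10mM HEPES pH 7.4. After 2 hours at room temperature and ice-cold washes, intracellular 125I was counted as CPM and normalized to DMSO wells.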

Assay [2] in a line: CPHEA_Stoker_NIS_Cytotoxicity: Cytotoxicity Assessment for CPHEA's Radioactive Iodide Uptake (RAIU) Assay for Sodium/Iodide Symporter (NIS) Inhibition, Stoker and Laws Labs (AID 2283897). The gist of the method:
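hNIS-HEK293T-EPA human kidney cells were exposed for 2 hours at room temperature to test chemicals (0.001–100uM, 0.5% final DMSO) in HEPES-buffered HBSS, pH 7.4. Viability was read as ATP content by luciferase bioluminescence, loss of signal versus DMSO.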

The target in assay [3] is PGR (gene 5241) (UniProt P06401). In words: TOX21_PR_BLA_Followup_Antagonist_ratio: Tox21 HEK293 Progesterone Receptor (PR) Antagonism Beta-lactamase Follow-Up Assay, Ratio (AID 2283934).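 Note: PR-UAS-bla HEK293T cells stimulated with 1 nM R5020 agonist for 16 hr.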 The procedure, abridged:
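Readout is the blue/green (ch2/ch1) substrate cleavage ratio after 2 hours at room temperature, following 16 hr co-treatment of PR-bla HEK293T cells with compound and 1nM promegestone. Multiplexed CellTiter-Glo viability flags cytotoxicity; DMSO baseline.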

Assay [4] is described as follows: TOX21_PR_BLA_Followup_Agonist_viability: Viability Assessment in the Tox21 HEK293 Progesterone Receptor (PR) Agonism Beta-lactamase Follow-Up Assay (AID 2283935).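 Note: signal loss means lower viability so actives are cytotoxic.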 The gist of the method: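 Run multiplexed with the beta-lactamase FRET read, this endpoint measures ATP by CellTiter-Glo luminescence (30 min, room temperature). PR-UAS-bla HEK293T cells received compound 6 hr after plating and were then incubated 16 hr at 37C in 2% stripped serum.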

Assay [5] can be described thus: TOX21_PR_BLA_Followup_Antagonist_viability: Viability Assessment in the Tox21 HEK293 Progesterone Receptor (PR) Antagonism Beta-lactamase Follow-Up Assay (AID 2283936).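 Note: cells exposed to compound with R5020 agonist for 16 h; hits lower the luminescence signal meaning cytotoxicity.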 The procedure, abridged:
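PR-UAS-bla HEK293T cells in medium with 2% charcoal-stripped FBS were treated with compounds plus R5020 for 16 hr at 37C. After the beta-lactamase read, CellTiter-Glo was added to the same wells and luminescence read after 30 min at room temperature.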

Assay [6] addresses PGR (gene 5241) (UniProt P06401). In words: TOX21_PR_BLA_Followup_Agonist_ratio: Tox21 HEK293 Progesterone Receptor (PR) Agonism Beta-lactamase Follow-Up Assay, Ratio (AID 2283933). The procedure, abridged: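 Beta-lactamase reporter readout: ratio of cleaved (ch2) to uncleaved (ch1) substrate after 2 h room-temperature loading, following 16 h compound exposure at 37C. Cells were PR-UAS-bla HEK293T in 2% charcoal-stripped FBS medium. Viability was multiplexed by CellTiter-Glo.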

Inconclusive results are not listed. The source made the active and inactive calls. Rule for the calls: active = hit-call score of the fitted dose curve at least 0.9, where 1 is the maximum; inconclusive = response in the unintended direction; inactive = score below 0.9.

Sequence of PGR (gene 5241) (P06401 whole entry, looked up): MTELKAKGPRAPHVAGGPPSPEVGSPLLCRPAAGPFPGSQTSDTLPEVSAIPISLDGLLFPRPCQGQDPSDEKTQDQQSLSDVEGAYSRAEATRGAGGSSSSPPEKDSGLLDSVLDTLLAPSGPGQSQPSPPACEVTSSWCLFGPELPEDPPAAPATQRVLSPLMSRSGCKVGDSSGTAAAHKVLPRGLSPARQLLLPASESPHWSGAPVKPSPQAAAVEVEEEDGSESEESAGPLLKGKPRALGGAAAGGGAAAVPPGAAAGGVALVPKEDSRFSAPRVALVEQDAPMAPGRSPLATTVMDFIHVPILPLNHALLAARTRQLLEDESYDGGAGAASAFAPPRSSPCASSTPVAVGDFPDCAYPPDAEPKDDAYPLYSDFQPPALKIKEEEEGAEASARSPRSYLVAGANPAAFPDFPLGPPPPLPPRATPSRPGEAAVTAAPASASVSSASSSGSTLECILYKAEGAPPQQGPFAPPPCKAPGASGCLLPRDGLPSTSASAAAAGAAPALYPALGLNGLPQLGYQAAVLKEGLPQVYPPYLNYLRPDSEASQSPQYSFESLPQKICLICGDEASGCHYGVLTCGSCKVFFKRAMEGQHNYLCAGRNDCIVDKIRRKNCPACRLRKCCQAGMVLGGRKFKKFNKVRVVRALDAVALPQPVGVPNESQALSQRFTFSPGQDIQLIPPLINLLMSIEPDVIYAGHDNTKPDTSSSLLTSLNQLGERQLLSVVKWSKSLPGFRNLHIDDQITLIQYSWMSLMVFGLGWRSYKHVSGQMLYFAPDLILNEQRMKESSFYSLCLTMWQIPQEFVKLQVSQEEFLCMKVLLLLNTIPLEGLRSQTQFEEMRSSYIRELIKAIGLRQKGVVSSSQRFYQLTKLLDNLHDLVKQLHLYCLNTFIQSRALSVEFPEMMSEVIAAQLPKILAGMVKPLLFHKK

Consider `O=C(O)C1(c2ccc3c(c2)OC[C@H](Cc2ccc(-c4ccccc4)cc2)[C@H]3O)CCCC1`, for which the result in assay [1] and in assay [2] was inactive.

Take `CCC[CH2][Sn]([Cl])([Cl])[CH2]CCC`: the AC50 in assay [1] is 3.24 µM (active). For the same molecule, the outcome in assay [2] was inactive.

For `CCCSP(=S)(OCC)Oc1ccc(Cl)cc1Cl` (stereo unspecified), the half-maximal activity concentration (AC50) with PGR (gene 5241) [3] was 22.6 µM (active). For the same molecule, the call in assay [4] and in assay [5] was inactive.

Regarding `CCOCn1c(-c2ccc(Cl)cc2)c(C#N)c(Br)c1C(F)(F)F`, the AC50 in assay [1] is 0.616 µM (active). For the same molecule, the result in assay [2] was inactive.

On to `N#CS`, for which the half-maximal activity concentration (AC50) in assay [1] is 6.43 µM (active). In addition, the outcome in assay [2] was inactive.

Regarding `CC(C)CC(C)(c1ccc(O)cc1)c1ccc(O)cc1`, the result (in the assay with PGR (gene 5241) [6]; in assay [4]; in assay [5]) was inactive. In the assay with PGR (gene 5241) [3], the AC50 was 12.7 µM (active).

As to `OC(c1ccc(Cl)cc1)(c1ccc(Cl)cc1)c1cccnc1`, the outcome (with PGR (gene 5241) [6]; in assay [4]; in assay [5]) was inactive. Besides, in the assay with PGR (gene 5241) [3], the AC50 was 29.3 µM (active).

On to `O=S(=O)(Oc1ccc(Cl)cc1)c1ccc(Cl)cc1`, for which the outcome (with PGR (gene 5241) [3]; in assay [4]; in assay [5]) was inactive.

Regarding `CC(C)(C1CCC(O)CC1)C1CCC(O)CC1` (stereo unspecified), the result (in the assay with PGR (gene 5241) [3]; in assay [4]) was inactive.

As to `CCCSP(=S)(OCC)Oc1ccc(SC)cc1` (stereo unspecified), the result (in assay [1]; in assay [2]; in the assay with PGR (gene 5241) [3]; in assay [4]; in assay [5]) was inactive.

On to `O=[N+]([O-])c1ccc(Nc2ccccc2)cc1`, for which, in the assay with PGR (gene 5241) [3], the AC50 was 11.4 µM (active). The outcome in assay [4] and in assay [5] was inactive.

With `O=S(=O)(c1ccc(Cl)cc1)c1cc(Cl)c(Cl)cc1Cl`, in the assay with PGR (gene 5241) [3], the concentration at half-maximal activity (AC50) is 27.3 µM (active). In addition, the molecule was classed as inactive in assay [4] and in assay [5].

As for `CCOP(=S)(OCC)Oc1ccc(Cl)cc1Cl`, in the assay with PGR (gene 5241) [3], the AC50 was 33.2 µM (active). Further, in assay [4], the result was inactive.

In the case of `Cc1ccccc1OP(=O)(Oc1ccccc1C)Oc1ccccc1C`, the result (with PGR (gene 5241) [6]; in assay [4]; in assay [5]) was inactive. In addition, the AC50 with PGR (gene 5241) [3] was 39.9 µM (active).

Values taken from PubChem BioAssay (EPA / NIEHS).
